Hits are enriched below; roughly 1.9% of the tested compounds scored in any of these assays.
S1P3 antagonist – antagonists of human S1P3 receptor; hit rate 0.27% among 170,000; Q99500; CHO S1P3 NFAT-BLA reporter, FRET fluorescence, antagonist mode; inhibition, % at 4.98 µM;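 active means inhibition above the plate cutoff, the mean inhibition of test wells on that plate plus 3 SD, cut at about 28% in these data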;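 further: cells challenged with S1P at its EC80 of 0.8 µM; blue over green emission ratio from cleaved BLA substrate after 4 h stimulation; 0% = S1P-stimulated wells and 100% = unstimulated DMSO-only wells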
EP2 mod – modulates human prostaglandin E2 receptor EP2 signaling; EP2-expressing cells, cAMP HTRF FRET, PGE2 co-stimulation; induction, % at 25 µM; hit rate 0.83% among 260,000;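 active means compounds whose cAMP rise, as percent of the full-agonist control response, exceeds 60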;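 further: rat C6 glioma line stably carrying human EP2 under a CMV promoter; the protocol text gives 20 µM as final concentration; 100% = response of wells given 1 µM PGE2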
Target sequence (P43116 whole entry, looked up): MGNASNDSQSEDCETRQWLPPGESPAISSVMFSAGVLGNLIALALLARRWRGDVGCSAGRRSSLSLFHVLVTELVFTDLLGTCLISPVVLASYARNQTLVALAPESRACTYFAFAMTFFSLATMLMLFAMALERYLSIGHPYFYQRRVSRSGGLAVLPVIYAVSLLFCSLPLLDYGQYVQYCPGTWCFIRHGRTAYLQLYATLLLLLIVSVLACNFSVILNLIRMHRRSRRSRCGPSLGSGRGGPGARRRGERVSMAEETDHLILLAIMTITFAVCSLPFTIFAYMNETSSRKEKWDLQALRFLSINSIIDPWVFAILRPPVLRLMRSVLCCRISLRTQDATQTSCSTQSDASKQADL
S1P4 antagonist – blocks the human S1P4 receptor; O95977; S1P4-expressing cells, antagonist mode, reporter read-out; inhibition, % at 4.98 µM; hit rate 0.26% among 220,000; AID 1510; in the data active means inhibition above about 29%;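 further: 0% = wells stimulated with agonist and 100% = vehicle wells without agonist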
S1P4 agonist – agonists of human S1P4 receptor. S1P4-expressing cell line, agonist reporter assay. hit rate 0.35% among 220,000. AID 1509. O95977. activation, % at 4.98 µM; in the data active means activation above about 11%;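 further: 0% = DMSO vehicle and 100% = reference agonist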
PGE2 EP2 inh – EP2 receptor (human) inhibition | P43116 | inhibition, % at 25 µM | C6 glioma cells expressing human EP2, cAMP TR-FRET; cells stimulated with saturating PGE2 | hit rate 0.52% among 260,000;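 active means percent inhibition above 40 after rounding to a whole number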;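 further: rat C6 glioma host cells with rolipram phosphodiesterase inhibitor present; the protocol text gives 20 µM as final concentration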
Numbers without * were called inactive; . = no result given.

SMILES	S1P3 antagonist	EP2 mod	S1P4 antagonist	S1P4 agonist	PGE2 EP2 inh
CCOc1ccccc1NC(=O)CC1NC2CCCCC2NC1=O (centres undefined)	.	-13.2	.	.	15.2
CCOC(=O)CSc1nnc(Cc2ccccc2)n1-c1ccc(C)cc1	.	30.9	-19.9	1.9	7.2
CCOC(=O)c1c(-c2cccs2)csc1NC(=O)c1ccncc1	.	57.8	6.6	-2.1	6.9
CC(=O)Nc1nc(C(=O)O)cs1	-12.3	9.0	9.3	0.4	8.0
CCCc1cc(C(=O)OC)c(NC(=O)CCCC(=O)O)s1	-33.0	0.8	-6.0	0.3	2.1
C=CCSc1nc2c(c(=O)n(C)c(=O)n2C)n1Cc1ccccc1Cl	.	93.0*	.	.	7.8
CCN1c2ncccc2C(=O)NC12CCN(C(=O)CCn1nc(C)cc1C)CC2	.	-21.0	.	.	24.3
O=C(NC(=S)NCCN1CCOCC1)c1ccccc1Cl	.	64.3*	-23.1	1.0	7.1
Cn1nc(C(C)(C)C)cc1C(=O)N1CCC[C@H](Cn2cc(C(=O)N3CCOCC3)nn2)C1	.	-12.7	.	.	9.1
CCSc1cc(N2CCCC2)nc(-c2ccccc2)n1	.	64.0*	2.6	1.7	7.4
CCc1nc(N(CC)CC)c2oc3ccccc3c2n1	.	61.4*	3.9	-0.3	9.8
O=C(COc1ccc(S(=O)(=O)N2CCCC2)cc1)Nc1cccc(Cl)c1Cl	.	-7.5	.	.	5.7
CCn1c(C)cc2cc(NS(=O)(=O)c3cn(C)nc3C)ccc21	.	-54.0	.	.	8.0
CC(=O)N1N=C(c2cccs2)CC1c1ccc(C)o1 (centres undefined)	3.5	0.3	-12.3	1.2	10.5
COc1ccccc1C(=O)c1cc2ccc(O)cc2oc1=O	-2.2	25.9	-19.5	2.5	8.1
COc1cccc(C2N(c3ccccc3)CCN2c2ccccc2)c1OC	-8.3	64.3*	-15.5	1.6	3.0
CC1c2ccsc2CCN1Cc1ccccc1OCc1cccnc1 (centres undefined)	.	0.3	.	.	7.7
CCC(C)(C)NC(=O)C(c1ccc(F)cc1)N(Cc1cccnc1)C(=O)c1csnn1 (centres undefined)	.	5.8	.	.	9.4
CN(O)/C=C1\C(=O)Nc2ccccc21	.	18.1	5.8	-1.0	17.3
CCCc1cc(C(=O)OC)c(NC(=O)OCC)s1	15.3	63.4*	-1.8	1.0	0.9
COc1ccccc1NC(=O)CSc1nnnn1-c1ccc(NC(C)=O)cc1	.	-83.5	.	.	7.9
CCC(c1nnnn1C1CCCC1)N(Cc1ccco1)Cc1cc2cccc(C)c2[nH]c1=O (centres undefined)	.	64.0*	.	.	7.0
Oc1ccc(/C=C/c2ccc3ccccc3n2)cc1	18.1	-52.4	-0.3	3.0	9.6
O=C(O)CCCSc1ccccc1	.	27.1	.	.	6.9
O=C(Nc1nc2ccccc2o1)Nc1ccccc1Cl	.	-42.6	.	.	40.8*
SMILES	S1P3 antagonist	EP2 mod	S1P4 antagonist	S1P4 agonist	PGE2 EP2 inh
O=C(/C=C/c1ccco1)Nc1ccccc1N1CCCCC1	-10.2	62.3*	-7.2	1.8	3.8
CCCCOc1ccc(S(=O)(=O)Nc2cc(OC)ccc2OC)cc1	54.6*	-29.8	-3.8	-2.2	7.6
Cc1ccc2ncccc2c1[N+](=O)[O-]	-11.5	5.7	0.2	-0.7	7.1
CC1CCCC(C)N1C(=O)CSc1nnc(-c2ccncc2)n1C (centres undefined)	.	2.3	.	.	13.7
O=c1[nH]cnc2c1sc1nc3c(c(-c4ccc(Cl)cc4)c12)CCC3	.	60.8*	-11.3	-2.0	9.8
Cc1ccc(Oc2ccc(Cl)cc2NC(=O)c2cnccn2)cc1	.	53.7	4.3	1.2	7.4
CCN(CC(=O)NC(C)C)Cc1nc2c(Br)cc(Br)cc2c(=O)[nH]1	-6.6	65.2*	-14.2	-0.5	13.1
Oc1ccc([C@H]2Oc3cc(O)cc(O)c3C[C@H]2O)cc1	.	11.3	.	.	8.7
CSc1ccccc1-c1n[nH]c(=S)o1	-9.9	38.4	6.3	-0.9	46.4*
O=C(Nc1ccccc1Cl)C1(c2ccccc2)CC1(Cl)Cl (centres undefined)	5.8	62.1*	-9.8	-1.3	3.7
O=C(Nc1ccccc1N1CCCCC1)c1ncoc1-c1cccs1	.	66.3*	.	.	.
N#Cc1ccc(NC(=O)CSc2nc(N)c(C#N)cc2C#N)cc1	.	-5.2	.	.	43.0*
O[C@@H](c1cc([C@@]23C[C@H]4CC[C@@H]2C[C@H](C4)C3)nc2c(Cl)cc(Cl)cc12)[C@@H]1CCCCN1	.	19.5	.	.	76.5*
N#CCSc1nnc(COc2cccc3ccccc23)n1-c1ccccc1	-8.8	1.7	-15.8	1.7	6.1

Source: PubChem BioAssay
